Screens from PubChem.
In the library only some 2.4% were active in any assay of this set; here they are far more common.
TLR9-MyD88 inh – inhibitors of TLR9-MyD88 association in cells, primary screen, cell-based, CHO, BLA complementation, fluorescence | inhibition, % at 4.98 µM | Toll-like receptor 9 (Homo sapiens) + Myeloid differentiation primary response protein … | CCF4 FRET ratio | hit rate 0.21% among 340,000;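 active means inhibition above the mean over all tested compounds plus 3 SD, cut at about 21% in these data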
NOD2 RIPK2 PPI – NOD2-RIPK2 binding disruptors in cells, primary screen, fluorescence, CHO cells, BLA complementation; Receptor-interacting serine/threonine-protein kinase 2 (Homo sapiens), O43353; CCF4 ratio; inhibition, % at 4.98 µM; hit rate 0.38% among 360,000; AID 624267, 2012; in the data active means inhibition above about 21%
TMEM16A inh – TMEM16A chloride channel inhibitors, primary screen, cell-based, HTS. HEK293 TMEM16A/YFP iodide influx fluorescence, ionomycin. normalized B-score (activity score, 25-100; higher = stronger inhibition) at 10 µM. hit rate 1.2% among 310,000. AID 588511, 2011;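 active means ratio plate-corrected score three or more library SD toward inhibition, starting fluorescence score within five deviations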;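 further: score derived from kinetic fluorescence span divided by baseline fluorescence per well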
ANO1 activ – TMEM16A chloride channel activators or potentiators, primary screen, cell-based, HTS | HEK293 TMEM16A/YFP-H148Q/I152L, iodide quench fluorescence; hits give low values | hit rate 0.3% among 340,000 | AID 623877, 2012 | B-score at 10 µM;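 active means fluorescence-ratio B-score plate-corrected deviation score at least 3 library SD below zero, with starting fluorescence score within 5 deviations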;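 further: channel opened by trigger with iodide after compound preincubation; score built on the fluorescence ratio of max minus min over baseline; more negative score means more quench and so TMEM16A activation or potentiation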
TLR4-MyD88 BLA – inhibitors of TLR4-MyD88 association in cells, primary screen, cell-based, HeLa CL3-4, BLA complementation, FRET ratio | Toll-like receptor 4 (Homo sapiens) + Myeloid differentiation primary response protein … | inhibition, % at 8.4 µM | hit rate 0.18% among 200,000 | HeLa CL3-4 TLR4/MyD88 BLA complementation; in the data active means inhibition above about 25%
HTR2A ag – mouse Htr2a agonists via beta-arrestin recruitment, primary screen, cell-based, luminescence; 5-hydroxytryptamine receptor 2A (Mus musculus), P35363; CHO-K1 mHTR2A beta-arrestin complementation; percent of 30 µM serotonin response; activation, % at 7.6 µM; hit rate 0.66% among 360,000; AID 624169, 2012;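 active means activation above a run cutoff, the mean activation of all tested compounds plus 3 SD, cut at about 14% in these data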
Target sequence (P35363 whole entry, looked up): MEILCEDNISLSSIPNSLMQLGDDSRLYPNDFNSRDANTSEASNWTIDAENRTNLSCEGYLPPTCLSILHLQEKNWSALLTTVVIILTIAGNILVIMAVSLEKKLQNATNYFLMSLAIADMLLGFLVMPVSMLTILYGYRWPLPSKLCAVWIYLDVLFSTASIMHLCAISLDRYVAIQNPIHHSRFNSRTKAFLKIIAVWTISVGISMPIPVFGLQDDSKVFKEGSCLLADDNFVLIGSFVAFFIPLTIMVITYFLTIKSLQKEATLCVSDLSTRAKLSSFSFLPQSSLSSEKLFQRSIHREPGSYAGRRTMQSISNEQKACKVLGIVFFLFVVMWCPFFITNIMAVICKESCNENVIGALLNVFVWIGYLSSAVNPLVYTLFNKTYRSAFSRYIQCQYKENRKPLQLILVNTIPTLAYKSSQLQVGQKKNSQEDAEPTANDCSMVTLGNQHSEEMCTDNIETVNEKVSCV
A number is an active result.

Screening COc1ccc(NC(=O)/C(Cl)=C(/Cl)S(=O)Cc2ccccc2Cl)cn1 (configuration not stated) returned ANO1 activ -4.6 and TLR4-MyD88 BLA inactive.
`CC(C)CSC1=NSC2=NC(=O)/C(=C\c3ccccc3)C(=N)N12` gave TLR9-MyD88 inh inactive, NOD2 RIPK2 PPI inactive, TMEM16A inh 25, ANO1 activ inactive, TLR4-MyD88 BLA inactive and HTR2A ag inactive.
COc1ccc(Cc2nc(C(=O)Nc3ccc(Cl)cc3)cs2)cc1 was read as TLR9-MyD88 inh inactive, NOD2 RIPK2 PPI inactive, TMEM16A inh 100, ANO1 activ inactive, TLR4-MyD88 BLA inactive and HTR2A ag inactive.
`O=C(COC(=O)CC(c1ccccc1)c1ccccc1)Nc1ccc(F)c(F)c1` gave TMEM16A inh 100 and TLR4-MyD88 BLA inactive.
For CC(=O)Nc1c(Nc2ccccc2)c2ccccc2oc1=O the results were NOD2 RIPK2 PPI inactive, TMEM16A inh inactive, ANO1 activ inactive, TLR4-MyD88 BLA inactive and HTR2A ag inactive.
For Cc1cccc(NC(=O)Cn2cnc3sc(C)c(S(=O)(=O)N4CCC(C)CC4)c3c2=O)n1 the results were TLR9-MyD88 inh inactive, NOD2 RIPK2 PPI inactive, TMEM16A inh inactive, ANO1 activ inactive, TLR4-MyD88 BLA inactive and HTR2A ag inactive.
`CC1CCC(C(C)C)C(OC(=O)Cn2c(-c3ccc(F)cc3)[n+](C)c3ccccc32)C1` (configuration not stated) gave TLR9-MyD88 inh inactive, NOD2 RIPK2 PPI inactive, TMEM16A inh 100, ANO1 activ inactive, TLR4-MyD88 BLA inactive and HTR2A ag inactive.
Screening CC(OC(=O)c1cccc(S(=O)(=O)Nc2cccc(C(F)(F)F)c2)c1)C(=O)Nc1ccc2c(c1)OCCO2 (configuration not stated) returned TLR9-MyD88 inh inactive, NOD2 RIPK2 PPI inactive, TMEM16A inh 100, ANO1 activ inactive, TLR4-MyD88 BLA inactive and HTR2A ag inactive.
CCc1nnc(NC(=O)CSc2nnc(-c3ccccc3O)n2CC)s1 was read as TLR9-MyD88 inh inactive, NOD2 RIPK2 PPI inactive, TMEM16A inh inactive, ANO1 activ inactive, TLR4-MyD88 BLA inactive and HTR2A ag inactive.
For O=C(Nc1ccc2c(c1)OCCO2)c1cc(-c2ccccc2)nc2ccccc12 the results were TLR9-MyD88 inh inactive, NOD2 RIPK2 PPI inactive, TMEM16A inh inactive, ANO1 activ inactive, TLR4-MyD88 BLA inactive and HTR2A ag inactive.
For Cc1sc2ncnc(N3CCN(CCOc4ccc(Cl)cc4)CC3)c2c1C the results were TLR9-MyD88 inh inactive, NOD2 RIPK2 PPI inactive, TMEM16A inh 100, ANO1 activ inactive, TLR4-MyD88 BLA inactive and HTR2A ag inactive.
Screening C[C@H](NC(=O)c1nc[nH]c1C(=O)N1CCN(C(=O)OC(C)(C)C)CC1)c1ccccc1 returned TLR9-MyD88 inh inactive, NOD2 RIPK2 PPI inactive, ANO1 activ -7.2 and HTR2A ag inactive.
Cc1cc(NC(=O)CCC(=O)N(c2ccc(C)c(F)c2)C(C(=O)NC2CCCC2)c2ccco2)no1 (configuration not stated) was read as TLR9-MyD88 inh inactive, NOD2 RIPK2 PPI inactive, TMEM16A inh inactive, ANO1 activ inactive and HTR2A ag inactive.
COc1c(C)cc(C(=O)C2CCCN(C(=O)c3cc4nc(C)cc(C)n4n3)C2)cc1C (configuration not stated) was read as TLR9-MyD88 inh inactive, NOD2 RIPK2 PPI inactive, TMEM16A inh inactive, ANO1 activ inactive, TLR4-MyD88 BLA inactive and HTR2A ag inactive.
For CN1CCN(C2=CC3=CC(=C(C#N)C#N)CCC3CC2)CC1 (configuration not stated) the results were TLR9-MyD88 inh inactive, NOD2 RIPK2 PPI inactive, ANO1 activ -41, TLR4-MyD88 BLA inactive and HTR2A ag inactive.
Screening O=C(NC(NNc1ccc([N+](=O)[O-])cc1)(C(F)(F)F)C(F)(F)F)c1ccc(F)cc1 returned TLR9-MyD88 inh inactive, NOD2 RIPK2 PPI inactive, TMEM16A inh 100, ANO1 activ inactive, TLR4-MyD88 BLA inactive and HTR2A ag inactive.
Screening Cc1ccc(-n2c(C)cc(/C([O-])=C(/C(=S)Nc3ccc(F)c(Cl)c3)[n+]3ccccc3)c2C)cc1 returned TLR9-MyD88 inh inactive, NOD2 RIPK2 PPI inactive, TMEM16A inh inactive, ANO1 activ inactive, TLR4-MyD88 BLA inactive and HTR2A ag inactive.
CCCCCCC(C)n1cc(C(C)=O)c(=O)[nH]c1=O (configuration not stated) was read as TLR9-MyD88 inh inactive, NOD2 RIPK2 PPI inactive, TMEM16A inh 100, ANO1 activ inactive, TLR4-MyD88 BLA inactive and HTR2A ag inactive.
For O=C(Cc1ccsc1)NNC(=O)c1ccc(F)cc1 the results were TLR9-MyD88 inh inactive, NOD2 RIPK2 PPI inactive, TMEM16A inh inactive, ANO1 activ inactive and HTR2A ag inactive.
Screening CCN(CC)C(=O)c1c(C)nc2ccccn12 returned TLR9-MyD88 inh inactive, NOD2 RIPK2 PPI inactive, TMEM16A inh inactive, ANO1 activ inactive, TLR4-MyD88 BLA inactive and HTR2A ag inactive.
`CCOc1ccc(NC(=O)Cc2cccc3ccccc23)c([N+](=O)[O-])c1` gave TLR9-MyD88 inh inactive, NOD2 RIPK2 PPI inactive, TMEM16A inh inactive, ANO1 activ inactive, TLR4-MyD88 BLA inactive and HTR2A ag inactive.
Screening CC(C)(C)NC(=O)CN1CCC(O)(c2ccc3c(c2)OCO3)CC1 returned TLR9-MyD88 inh inactive, NOD2 RIPK2 PPI inactive, TMEM16A inh inactive, ANO1 activ -13, TLR4-MyD88 BLA inactive and HTR2A ag inactive.
CCCCNC(=S)Nc1ccc([N+](=O)[O-])cc1 was read as TLR9-MyD88 inh inactive, NOD2 RIPK2 PPI inactive, TMEM16A inh 100, ANO1 activ inactive, TLR4-MyD88 BLA inactive and HTR2A ag inactive.
CSc1ccc(CN2CCC2(C)C(=O)NCc2ccc3c(c2)OCO3)cc1 (configuration not stated) was read as NOD2 RIPK2 PPI inactive and HTR2A ag inactive.
For O=C1OC[C@H](Cc2ccc3c(c2)OCO3)/C1=C\c1ccc2c(c1)OCO2 the results were TLR9-MyD88 inh inactive, NOD2 RIPK2 PPI inactive, TMEM16A inh 25, ANO1 activ inactive and HTR2A ag inactive.
Cc1cc(C)c2c(c1)-c1c(ssc1=S)C(C)(C)N2C(=O)CN1C(=O)c2ccccc2C1=O was read as TLR9-MyD88 inh inactive, NOD2 RIPK2 PPI inactive, TMEM16A inh inactive, ANO1 activ -13, TLR4-MyD88 BLA inactive and HTR2A ag inactive.
For CC(SC1=NCCN1S(=O)(=O)c1ccc(F)cc1)c1ccccc1 (configuration not stated) the results were TLR9-MyD88 inh inactive, NOD2 RIPK2 PPI inactive, TMEM16A inh inactive, ANO1 activ inactive and HTR2A ag inactive.
